“And” between values parts separate entries of the source, which are not always exact repeats. Equal entries are not always repeated. The panel holds about 79,000 compounds, 15% with a hit somewhere; the sample as a whole holds those more often. The source made the active and inactive calls. Rule as the data show it: active = growth inhibition above about 70%; inactive = the rest. Where a SMILES comes first, the peptide text is derived from it. Bridges are numbered along the chain shown (N, C = ends). [ ]: non-standard residue; d: D form. Aib = CC(C)(N)C(=O)O; βAla = NCCC(=O)O
Assays:
[1] = NCI Yeast Anticancer Drug Screen. Data for the rad50 strain (AID 155);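 also: 0% = growth of vehicle-only cultures of the same strain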; settings: S. cerevisiae rad50 strain growth inhibition, active compounds read high; at 50.0 µM unless noted
Outline: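 Vehicle-treated cultures provide the reference for the growth inhibition reported for compound-exposed, repair-deficient yeast.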

[2] = NCI Yeast Anticancer Drug Screen. Data for the mec2-1 strain (AID 157); settings: S. cerevisiae mec2-1 strain, active compounds read high; at 50.0 µM unless noted
Outline: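 Growth inhibition is read against vehicle-treated controls after compound exposure of the mec2-1 yeast strain, which is defective in DNA damage repair or cell cycle control.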

[3] = NCI Yeast Anticancer Drug Screen. Data for the sgs1 mgt1 strain (AID 161);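 also: 0% = growth of cultures given vehicle only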; settings: S. cerevisiae sgs1 mgt1 strain, active compounds read high; at 50.0 µM unless noted
Outline: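 Yeast cells carrying a defined DNA-repair defect were exposed to test compounds. Growth inhibition was measured relative to vehicle-treated controls.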

[4] = NCI Yeast Anticancer Drug Screen. Data for the cln2 rad14 strain (AID 165);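 also: 0% = growth equal to vehicle treated cultures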; settings: S. cerevisiae cln2 rad14 strain, active compounds read high; at 50.0 µM unless noted
Outline: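 Growth inhibition, relative to vehicle-treated controls, is the read-out. The test organism is a yeast strain with defined genetic alterations, cln2 rad14.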

[5] = NCI Yeast Anticancer Drug Screen. Data for the bub3 strain (AID 167); settings: S. cerevisiae bub3 mutant strain, active compounds read high; at 50.0 µM unless noted
Outline: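 Mutant yeast screening strain plus compound; vehicle-treated cultures serve as the 0% inhibition reference.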

[6] = NCI Yeast Anticancer Drug Screen. Data for the mlh1 rad18 strain (AID 175); settings: S. cerevisiae mlh1 rad18 strain growth inhibition, active compounds read high; at 50.0 µM unless noted
Outline: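 Cells of a genetically altered yeast strain, deficient in DNA damage repair, were treated with compound. Their growth was then compared with that of vehicle-treated cultures to give inhibition.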

Measured: growth inhibition

[N-]=[N+]=CC(=O)C1OC12C1CC3CC(C1)CC2C3 (stereo not drawn)
inactive: [1] -9.2% | [2] -5.85% | [3] 2.45% | [4] -6.25% | [5] 5.2% | [6] 4.55%

CCOC(=O)CC(=O)Cc1ccccc1
inactive: [1] -23.3% | [2] -16.6% | [3] -6.25% | [4] -43.8% | [5] -13.2% | [6] -19.1%

CC1(C)OCC[C@@H]1[Si](C)(C)C
inactive: [1] 17.6% | [2] 21.6% | [3] 14.2% | [4] 2.8% | [5] -3.45% | [6] -19.6%

O=C1NC(Cc2ccccc2)C(=O)NC1Cc1ccccc1 (stereo not drawn)
inactive: [1] 2.35% | [2] -6.7% | [3] 7.7% | [4] -22.8% | [5] -4.95% | [6] -1.35%

O=C(CCl)Oc1ccc2ccccc2c1
inactive: [1] 27.1% | [2] -2.05% | [3] -8.05% | [4] 8.25% | [5] 13.1% | [6] 31.4%

O=c1[nH]cnc2c1ncn2C1OC(CO)C(O)C1O (stereo not drawn)
inactive: [1] 8% and -14.7% | [2] 8.25% and -20.1% | [3] 0.45% and 12.8% | [4] -117% and 5% | [5] 15.4% and 21.7% | [6] 5.85% and 5.3%

O=c1cc(N2CCOCC2)n2ccccc2n1
inactive: [1] -4.4% | [2] -4.15% | [3] 8% | [4] -20.6% | [5] -8.35% | [6] 8.1%

Cc1nn(C)c(N)c1C#N
inactive: [1] -15.9% and 8% | [2] -11.7% and 5.95% | [3] -24.6% and 3.6% | [4] 0.3% and 26.9% | [5] -8.45% and -6.5% | [6] -18.2% and -7.45%

CCc1cc(C(=O)OC/C(C)=N/O)c2ccccc2n1
inactive: [1] -18.8% | [2] -0.65% | [3] -10.1% | [4] -18.4% | [5] 30.4% | [6] -22.6%

OCCCC(O)CCC(O)CCC(O)CCCO (stereo not drawn)
inactive: [1] -4% | [2] -20.1% | [3] 9.15% | [4] 9.5% | [5] -22.8% | [6] 5.15%

O=c1[nH]c(=O)c2nc3c(=O)[nH]c(=O)[nH]c3nc2[nH]1
inactive: [1] -14.2% | [2] -21.1% | [3] 0.95% | [4] -5.95% | [5] 2.65% | [6] -27.1%

Cc1c2noc1CCCCCCCCCCC2
inactive: [1] 18.9% | [2] 20% | [3] 3.6% | [4] -4.15% | [5] -13.7% | [6] 17.9%

CC1=CCC(C(C)C)C2CC(C)(O)CCC12 (stereo not drawn)
inactive: [1] -3.1% | [2] -1.8% | [3] 7.15% | [4] -24.9% | [5] -4.35% | [6] 0.95%

O=C(CSS(=O)(=O)O)Nc1ccccc1
inactive: [1] 17.6% | [2] -0.65% | [3] 7.5% | [4] 14.6% | [5] 9.65% | [6] -8.05%

Cn1nc(-c2ccccc2)c(C(=O)/C=C/c2ccccc2)c(N2CCCCC2)c1=O
inactive: [1] -27.9% | [2] -11.6% | [3] -11.5% | [4] 3% | [5] 27% | [6] -27.8%

CCOC(=O)C1=C(O)C(=O)C=C(O)C1=N
inactive: [1] -12.2% | [2] -2.6% | [3] -11.6% | [4] 4.5% | [5] -18.4% | [6] 9.65%

O=c1c2cc3c(=O)n4c(cc(-c5ccccc5)c5cc(Cl)ccc54)nc3cc2nc2cc(-c3ccccc3)c3cc(Cl)ccc3n12
inactive: [1] 14.2% | [2] 5.55% | [3] 18.9% | [4] 14.2% | [5] -1.05% | [6] -9.7%

COc1cccc(-c2cc(=O)c3cc(N4CCOCC4)ccc3[nH]2)c1
inactive: [1] -35.9% | [2] -27.9% | [3] -22.9% | [4] -2% | [5] -40.9% | [6] -58.2%

Nc1nc(N)c2nc(SC34CC5CC(CC(C5)C3)C4)c(N)nc2n1
inactive: [1] -1.6% | [2] 2.05% | [3] -7.1% | [4] -20.8% | [5] -3.65% | [6] 1.4%

CC1CCCN1CCOC(=O)C(c1ccccc1)C1CCCC1 (stereo not drawn)
inactive: [1] -4.65% | [2] 35.5% | [3] 32.1% | [4] -4.7% | [5] 3.3% | [6] 11.2%

Nc1c(F)cc(I)cc1F
inactive: [1] -3.95% | [2] 2.15% | [3] -2.2% | [4] -43% | [5] 10.2% | [6] 1.35%

CCOP(=O)(OCC)/C(=C\n1c(=S)[nH]c2cc(C)ccc21)C(=O)OC
inactive: [1] -34.1% | [2] -27.7% | [3] 13.3% | [4] -4.4% | [5] -2.5% | [6] 31.3%

CC1(C)NC(=O)C(NC(=O)C(N)CC(=O)O)CCCCNC(=O)CCNC1=O (stereo not drawn) (H-DK[Aib][βAla]; lactam 2-C; configuration not given here)
inactive: [1] -4.35% | [2] -67.5% | [3] -32.3% | [4] -10.6% | [5] 6.35% | [6] -17.9%

O=C(Cc1nc2ccccc2s1)C(=O)Nc1cccc(C(F)(F)F)c1
inactive: [1] -4.95% | [2] 8.75% | [3] -10.7% | [4] 7.95% | [5] 6.1% | [6] -6%

CNc1cc(C(C)C)ccc1C
inactive: [1] 4.1% | [2] 8.75% | [3] 10.7% | [4] 0.85% | [5] 17.1% | [6] 3.25%

CCOC(=O)C(Cc1ccc(Cl)cc1)(NC(C)=O)C(=O)OCC
inactive: [1] -1.25% | [2] -13.6% | [3] -4.25% | [4] -23.9% | [5] 14.4% | [6] -10.4%

COc1cc(Nc2nc3ccc(C(F)(F)F)cc3nc2C(=O)O)cc(OC)c1OC
inactive: [1] 15.8% | [2] 20.3% | [3] 29.9% | [4] 48.7% | [5] 24.8% | [6] 10.3%

CC(=O)CC/C=C(\C)CC(C)C
inactive: [1] 17.4% | [2] 11.6% | [3] 2.85% | [4] 13.6% | [5] 9.8% | [6] 10.1%

CCCC(=O)OC1CC(n2cc(F)c(=O)[nH]c2=O)OC1CO (stereo not drawn)
inactive: [1] 8.6% | [2] 0.45% | [3] 11.6% | [4] 2.55% | [5] 7.85% | [6] -28.6%

CC1=CCC(CC2CO2)C1(C)C (stereo not drawn)
inactive: [1] -27.6% | [2] -48.4% | [3] -17.2% | [4] -9.95% | [5] -35.2% | [6] -31.1%

CC(CCO)CCCO (stereo not drawn)
inactive: [1] -22.1% | [2] -11.8% | [3] 7.35% | [4] -13.8% | [5] -26.2% | [6] -26.8%

CCCCC1=C(c2ccccc2)/C(=N/Nc2ccc([N+](=O)[O-])cc2[N+](=O)[O-])c2ccccc21
inactive: [1] 12.7% | [2] -1.45% | [3] 5.65% | [4] -2.85% | [5] 1.2% | [6] 9%

CC(=O)OCCOc1ccc2c(c1)OCO2
inactive: [1] 3.2% | [2] -1.2% | [3] 4.95% | [4] -23.6% | [5] -1.75% | [6] 30.7%

CCCCCCCCCC(=O)N1CCCC(C)C1 (stereo not drawn)
active: [1] 99.5% | [2] 99.7% | [3] 99.6% | [4] 98.7% | [5] 99.2% | [6] 99.5%

COc1ccc(C(=[N+]=[N-])c2ccc(OC)cc2)cc1
inactive: [1] -4.65% | [2] -6.85% | [3] 7.35% | [4] -48.2% | [5] -10.1% | [6] 4.75%

CCCCC(CC)CCC(C)O (stereo not drawn)
inactive: [1] -6.75% | [2] -4.75% | [3] 25.6% | [4] -40.4% | [5] -16.8% | [6] -14.7%

NC(=S)N/N=C\c1cccc(O)c1O
inactive: [1] 2.9% | [2] 25.1% | [3] 21% | [4] 7% | [5] 13.4% | [6] 12.7%

Cc1cc(-c2cccc3ccccc23)[n+]([O-])cc1C
inactive: [1] 15.6% | [2] 1.15% | [3] 17.2% | [4] -16.3% | [5] -24.1% | [6] 11.8%

Reference: PubChem BioAssay (NCI)
